# Measured values as given in PubChem BioAssay (NCI).
# The panel holds about 83,000 compounds, 20% with a hit somewhere; the sample as a whole holds those more often.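 A percent growth of 40 corresponds to 60% growth inhibition; 0 means no net growth; -100 means all cells died. Active threshold: below 10.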 Calls of active or inactive are those of the source.
# Tested on: NCI-H460 lung
# Experiment: NCI-60 one-dose screen, 48 h (100 = growth as untreated, 0 = no growth, -100 = all killed)
# Settings: 10 µM
row,Structure (SMILES),growth
1,COc1cccc(/C=N/NC(=S)NC2CC3CCC2C3)c1O (stereo not drawn),3.68% (active)
2,CC(C)(O)C#CC#CC(C)(C)O,104% (inactive)
3,O=C(O)/C=C/c1ccc2c(c1)CCC2,103% (inactive)
4,COC(=O)Nc1nc2ccc(C(=O)c3cccs3)cc2[nH]1,7.45% (active)
5,C[N+](C)=c1ccc2nc3c(cc(Nc4ccccc4)c4ccccc43)oc-2c1,65% (inactive)
6,O=C(O)c1ccnc(Br)c1,104% (inactive)
7,Cc1ccccc1N=C(c1ccccc1)C1C(=O)c2ccccc2C1=O,101% (inactive)
8,O=c1[nH]nc(SC2CCCCC2)c(=O)[nH]1,104% (inactive)
9,C=CCc1cc(C(C)=O)cc(OC)c1O,97.8% (inactive)
10,Cc1cc(Cc2cc(C)c(N)cc2N)c(N)cc1N,101% (inactive)
11,Clc1ccc(-c2nnc(-c3cccc4ccccc34)o2)cc1,96.4% (inactive)
12,O=S(=O)(O)c1cc(O)c2c(N=Cc3ccccc3O)c(S(=O)(=O)O)ccc2c1,105% (inactive)
13,COCCCC/C(=N\OCCN)c1ccc(C(F)(F)F)cc1,106% (inactive)
14,COC(=O)Nc1cccc(Cl)c1OC,38.2% (inactive)
15,Cc1ccc(C(=O)NC2c3ccccc3Oc3ccccc32)cc1,59.8% (inactive)
16,CC(=O)NC(N)=S,105% (inactive)

# Tested on: HOP-92 NSCLC
# Experiment: as above
# Settings: 10 µM
row,Structure (SMILES),growth
1,NC(=S)N/N=C/c1ccc(N)cc1,89.1% (inactive)
2,CCOC(=O)CSc1c([N+](=O)[O-])ncn1C,113% (inactive)
3,Nc1ncnc2c1nc(N)n2C1OC(CO)C(O)C1O (stereo not drawn),-29.8% (active)
4,C=CCOC(=O)C(=O)OCC=C,90% (inactive)
5,O=C(O)CCCc1ccccc1,105% (inactive)
6,COc1cc([C@@H]2c3cc4c(cc3[C@H](O)[C@H]3COC(=O)[C@H]23)OCO4)cc(OC)c1OC,11.3% (inactive)
7,CCC(C)(O)c1ccc(C)cc1 (stereo not drawn),103% (inactive)
8,O=C(O)CCC(NC(=O)OCc1ccccc1)C(=O)O (stereo not drawn),95.9% (inactive)
9,CC12CC3CC1C(C(=O)O2)C3C(=O)O (stereo not drawn),107% (inactive)
10,Cc1nc2ccccc2c2nnc(SCC(=O)N(Cc3ccccc3)c3ccccc3)n12,82.5% (inactive)
11,COc1cccc(/C=N/NC(=S)NC2CC3CCC2C3)c1O (stereo not drawn),55.5% (inactive)
12,COC(=O)Nc1nc2ccc(C(=O)c3cccs3)cc2[nH]1,63.9% (inactive)
13,C[N+](C)=c1ccc2nc3c(cc(Nc4ccccc4)c4ccccc43)oc-2c1,79.5% (inactive)
14,O=C(O)c1ccnc(Br)c1,96.9% (inactive)
15,Cc1ccccc1N=C(c1ccccc1)C1C(=O)c2ccccc2C1=O,72.7% (inactive)
16,O=c1[nH]nc(SC2CCCCC2)c(=O)[nH]1,82% (inactive)
17,C=CCc1cc(C(C)=O)cc(OC)c1O,125% (inactive)
18,CC(=O)OC(C(=O)O)c1ccccc1 (stereo not drawn),80.4% (inactive)
19,Cc1cc(Cc2cc(C)c(N)cc2N)c(N)cc1N,91.4% (inactive)
20,COCCCC/C(=N\OCCN)c1ccc(C(F)(F)F)cc1,63.2% (inactive)
21,Cc1ccc(C(=O)NC2c3ccccc3Oc3ccccc32)cc1,62.1% (inactive)
22,CC(=O)NC(N)=S,89.7% (inactive)
